# Assay results published in publication PMC7862700, “An all-to-all approach to the identification of sequence-specific readers for epigenetic DNA modifications on cytosine”.
# Key:
# Assay in all cases: DAPPL (digital affinity profiling via proximity ligation, sequencing); 10 mM Tris-HCl pH 7.5, 50 mM NaCl, 1 mM DTT, 4% glycerol, room temperature, 30 min; GST-TFs on glutathione beads, 16-mer random dsDNA library, 0.1% formaldehyde crosslink after washing; high values mean tight binding
# FLI1 = target: T1, FLI1 (Homo sapiens, UniProt Q01543 1-452); conditions: protein: recombinant; tags: N-terminal GST; dsDNA, one strand shown
# T1 sequence: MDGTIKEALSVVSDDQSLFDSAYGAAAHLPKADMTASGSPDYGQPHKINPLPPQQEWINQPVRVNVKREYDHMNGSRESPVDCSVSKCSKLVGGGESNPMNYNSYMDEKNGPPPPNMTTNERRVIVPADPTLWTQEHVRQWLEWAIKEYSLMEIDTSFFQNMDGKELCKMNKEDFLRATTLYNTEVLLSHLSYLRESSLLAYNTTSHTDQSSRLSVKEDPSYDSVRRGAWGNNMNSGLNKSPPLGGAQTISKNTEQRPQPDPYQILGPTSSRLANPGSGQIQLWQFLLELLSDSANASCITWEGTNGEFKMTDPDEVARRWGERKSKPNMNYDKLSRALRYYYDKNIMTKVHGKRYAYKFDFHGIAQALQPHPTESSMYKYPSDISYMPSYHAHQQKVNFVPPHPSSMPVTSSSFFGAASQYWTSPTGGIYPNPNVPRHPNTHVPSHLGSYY
# How it was run: (§1)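 Binding signal is given per hexamer as its read frequency for a factor divided by its frequency in the tag-only sample. GST-fused human transcription factors were expressed in yeast, captured on glutathione beads, barcoded with DNA and pooled with that sample, then incubated with 200 nmole of a 16-mer random double-stranded DNA library in Tris/NaCl/DTT/glycerol buffer for 30 min at room temperature. The pools were then washed, crosslinked, proximity-ligated, amplified by PCR and sequenced on an Illumina NextSeq500.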
# ELK1 = target: T2, ELK1 (Homo sapiens, UniProt P19419 1-428); conditions: protein: recombinant; tags: N-terminal GST; dsDNA, one strand shown
# T2 sequence: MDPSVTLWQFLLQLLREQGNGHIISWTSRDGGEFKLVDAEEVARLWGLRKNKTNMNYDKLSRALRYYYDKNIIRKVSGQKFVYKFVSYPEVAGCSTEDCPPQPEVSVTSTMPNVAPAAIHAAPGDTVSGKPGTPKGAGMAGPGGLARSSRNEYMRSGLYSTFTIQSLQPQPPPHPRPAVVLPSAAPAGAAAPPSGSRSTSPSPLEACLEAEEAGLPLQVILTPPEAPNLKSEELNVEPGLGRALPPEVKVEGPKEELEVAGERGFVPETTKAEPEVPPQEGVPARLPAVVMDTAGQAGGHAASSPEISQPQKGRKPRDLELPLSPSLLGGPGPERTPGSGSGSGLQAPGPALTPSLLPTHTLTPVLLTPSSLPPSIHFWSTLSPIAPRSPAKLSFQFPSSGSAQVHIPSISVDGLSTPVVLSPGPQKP
# How it was run: as §1
# GABPA = target: T3, GABPA (Homo sapiens, UniProt Q06546 1-454); conditions: protein: recombinant; tags: N-terminal GST; dsDNA, one strand shown
# T3 sequence: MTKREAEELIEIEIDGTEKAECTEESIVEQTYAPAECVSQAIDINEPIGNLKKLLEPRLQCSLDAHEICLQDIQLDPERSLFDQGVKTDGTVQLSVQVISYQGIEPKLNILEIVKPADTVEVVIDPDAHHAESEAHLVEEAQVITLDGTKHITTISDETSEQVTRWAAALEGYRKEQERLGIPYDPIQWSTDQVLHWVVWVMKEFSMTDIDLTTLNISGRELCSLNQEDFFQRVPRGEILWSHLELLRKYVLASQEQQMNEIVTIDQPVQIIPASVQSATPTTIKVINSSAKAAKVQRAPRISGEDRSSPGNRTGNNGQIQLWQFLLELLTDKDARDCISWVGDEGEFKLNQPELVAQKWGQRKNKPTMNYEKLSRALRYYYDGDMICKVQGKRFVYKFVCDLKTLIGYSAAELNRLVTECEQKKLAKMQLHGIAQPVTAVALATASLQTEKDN
# How it was run: as §1
# ERG = target: T4, ERG (Homo sapiens, UniProt P11308 1-479); conditions: protein: recombinant; tags: N-terminal GST; dsDNA, one strand shown
# T4 sequence: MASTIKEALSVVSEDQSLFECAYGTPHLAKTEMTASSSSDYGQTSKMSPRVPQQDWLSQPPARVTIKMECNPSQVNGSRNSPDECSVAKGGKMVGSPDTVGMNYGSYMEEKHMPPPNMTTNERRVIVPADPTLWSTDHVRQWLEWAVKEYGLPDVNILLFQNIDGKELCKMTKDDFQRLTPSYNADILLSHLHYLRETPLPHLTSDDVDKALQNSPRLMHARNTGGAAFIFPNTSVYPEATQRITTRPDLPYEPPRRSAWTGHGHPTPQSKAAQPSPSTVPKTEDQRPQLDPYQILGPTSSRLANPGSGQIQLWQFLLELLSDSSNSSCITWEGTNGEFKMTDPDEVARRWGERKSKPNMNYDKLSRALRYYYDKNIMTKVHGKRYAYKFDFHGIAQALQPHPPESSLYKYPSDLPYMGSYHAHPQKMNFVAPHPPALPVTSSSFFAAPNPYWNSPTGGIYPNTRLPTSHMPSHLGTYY
# How it was run: as §1
# ELF1 = ELF1 (Homo sapiens, UniProt P32519 1-619); conditions: protein: recombinant; tags: N-terminal GST; dsDNA, one strand shown
# ELF1, sequence (P32519 whole entry): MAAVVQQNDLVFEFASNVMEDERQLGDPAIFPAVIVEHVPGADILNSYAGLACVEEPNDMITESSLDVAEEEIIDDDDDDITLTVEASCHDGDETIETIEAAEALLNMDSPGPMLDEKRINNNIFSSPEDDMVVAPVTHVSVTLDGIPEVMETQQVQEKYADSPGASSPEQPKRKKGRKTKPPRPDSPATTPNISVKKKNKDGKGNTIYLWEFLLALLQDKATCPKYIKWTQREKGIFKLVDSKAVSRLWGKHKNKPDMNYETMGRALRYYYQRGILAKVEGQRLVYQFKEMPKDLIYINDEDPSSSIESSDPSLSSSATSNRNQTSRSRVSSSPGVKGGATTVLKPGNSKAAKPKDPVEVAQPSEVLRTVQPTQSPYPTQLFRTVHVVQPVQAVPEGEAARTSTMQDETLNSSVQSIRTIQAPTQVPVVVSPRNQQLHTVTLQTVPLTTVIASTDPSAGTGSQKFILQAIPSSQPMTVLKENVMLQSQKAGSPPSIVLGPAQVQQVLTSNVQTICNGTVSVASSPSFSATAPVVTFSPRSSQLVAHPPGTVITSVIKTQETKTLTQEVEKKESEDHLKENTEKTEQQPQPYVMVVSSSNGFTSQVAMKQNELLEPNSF
# How it was run: as §1
# EHF = target: T5, EHF (Homo sapiens, UniProt Q9NZC4 1-300); conditions: protein: recombinant; tags: N-terminal GST; dsDNA, one strand shown
# T5 sequence: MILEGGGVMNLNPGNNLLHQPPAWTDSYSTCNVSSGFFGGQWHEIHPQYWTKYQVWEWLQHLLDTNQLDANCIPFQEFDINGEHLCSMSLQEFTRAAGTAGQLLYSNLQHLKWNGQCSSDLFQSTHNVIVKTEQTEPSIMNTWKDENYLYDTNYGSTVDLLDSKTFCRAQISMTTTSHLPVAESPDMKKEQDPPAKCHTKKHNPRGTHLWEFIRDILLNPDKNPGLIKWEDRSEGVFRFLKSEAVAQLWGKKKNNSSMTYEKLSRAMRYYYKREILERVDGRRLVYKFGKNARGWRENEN
# How it was run: as §1
# SPI1 = SPI1 (Homo sapiens, UniProt P17947 1-270); conditions: protein: recombinant; tags: N-terminal GST; dsDNA, one strand shown
# How it was run: as §1
# SPIB = SPIB (Homo sapiens, UniProt Q01892 1-262); conditions: protein: recombinant; tags: N-terminal GST; dsDNA, one strand shown
# SPIB, sequence (Q01892 whole entry): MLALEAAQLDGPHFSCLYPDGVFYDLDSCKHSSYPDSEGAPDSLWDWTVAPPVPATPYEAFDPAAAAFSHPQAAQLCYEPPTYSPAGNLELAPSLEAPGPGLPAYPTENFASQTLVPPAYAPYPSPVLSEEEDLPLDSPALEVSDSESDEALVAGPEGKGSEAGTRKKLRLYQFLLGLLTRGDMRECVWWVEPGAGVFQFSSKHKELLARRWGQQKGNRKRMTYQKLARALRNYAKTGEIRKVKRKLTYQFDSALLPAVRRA
# How it was run: as §1
# ELK3 = target: T6, ELK3 (Homo sapiens, UniProt P41970 1-407); conditions: protein: recombinant; tags: N-terminal GST; dsDNA, one strand shown
# T6 sequence: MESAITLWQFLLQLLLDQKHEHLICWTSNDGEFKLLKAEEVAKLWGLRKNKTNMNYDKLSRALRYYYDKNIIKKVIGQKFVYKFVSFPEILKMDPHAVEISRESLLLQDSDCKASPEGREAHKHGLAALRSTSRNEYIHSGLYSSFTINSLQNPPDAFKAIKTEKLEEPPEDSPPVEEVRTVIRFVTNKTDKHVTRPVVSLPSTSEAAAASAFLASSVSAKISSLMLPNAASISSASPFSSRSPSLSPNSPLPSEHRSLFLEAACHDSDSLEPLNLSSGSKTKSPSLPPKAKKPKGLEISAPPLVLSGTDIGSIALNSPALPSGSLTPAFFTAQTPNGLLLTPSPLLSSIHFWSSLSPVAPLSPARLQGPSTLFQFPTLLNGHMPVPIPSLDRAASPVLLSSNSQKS
# How it was run: as §1
# FEV = target: T7, FEV (Homo sapiens, UniProt Q99581 1-238); conditions: protein: recombinant; tags: N-terminal GST; dsDNA, one strand shown
# T7 sequence: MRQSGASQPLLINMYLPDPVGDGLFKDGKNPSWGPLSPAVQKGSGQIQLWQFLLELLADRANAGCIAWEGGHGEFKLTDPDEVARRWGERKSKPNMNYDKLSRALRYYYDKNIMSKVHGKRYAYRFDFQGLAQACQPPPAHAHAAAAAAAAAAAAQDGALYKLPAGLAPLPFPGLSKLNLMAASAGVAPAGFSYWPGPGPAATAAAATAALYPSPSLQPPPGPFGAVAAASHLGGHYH
# How it was run: as §1
# ETV5 = ETV5 (Homo sapiens, UniProt P41161 1-510); conditions: protein: recombinant; tags: N-terminal GST; dsDNA, one strand shown
# ETV5, sequence (P41161 whole entry): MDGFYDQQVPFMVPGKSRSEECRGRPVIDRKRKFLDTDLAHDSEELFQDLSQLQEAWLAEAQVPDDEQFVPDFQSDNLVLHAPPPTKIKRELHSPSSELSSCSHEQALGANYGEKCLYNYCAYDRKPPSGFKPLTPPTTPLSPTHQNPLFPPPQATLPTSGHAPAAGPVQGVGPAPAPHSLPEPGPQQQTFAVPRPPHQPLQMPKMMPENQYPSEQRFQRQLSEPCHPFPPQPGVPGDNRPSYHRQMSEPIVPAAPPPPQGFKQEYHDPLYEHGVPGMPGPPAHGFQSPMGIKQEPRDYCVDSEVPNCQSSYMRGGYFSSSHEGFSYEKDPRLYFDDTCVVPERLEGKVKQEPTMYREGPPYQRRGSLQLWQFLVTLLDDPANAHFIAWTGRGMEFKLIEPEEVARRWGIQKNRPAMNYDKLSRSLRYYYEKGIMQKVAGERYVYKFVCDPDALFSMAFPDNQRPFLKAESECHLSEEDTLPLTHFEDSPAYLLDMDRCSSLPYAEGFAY
# How it was run: as §1
# HSF1 = HSF1 (Homo sapiens, UniProt Q00613 1-529); conditions: protein: recombinant; tags: N-terminal GST; chain copies: 3; dsDNA, one strand shown
# HSF1, sequence (Q00613 whole entry): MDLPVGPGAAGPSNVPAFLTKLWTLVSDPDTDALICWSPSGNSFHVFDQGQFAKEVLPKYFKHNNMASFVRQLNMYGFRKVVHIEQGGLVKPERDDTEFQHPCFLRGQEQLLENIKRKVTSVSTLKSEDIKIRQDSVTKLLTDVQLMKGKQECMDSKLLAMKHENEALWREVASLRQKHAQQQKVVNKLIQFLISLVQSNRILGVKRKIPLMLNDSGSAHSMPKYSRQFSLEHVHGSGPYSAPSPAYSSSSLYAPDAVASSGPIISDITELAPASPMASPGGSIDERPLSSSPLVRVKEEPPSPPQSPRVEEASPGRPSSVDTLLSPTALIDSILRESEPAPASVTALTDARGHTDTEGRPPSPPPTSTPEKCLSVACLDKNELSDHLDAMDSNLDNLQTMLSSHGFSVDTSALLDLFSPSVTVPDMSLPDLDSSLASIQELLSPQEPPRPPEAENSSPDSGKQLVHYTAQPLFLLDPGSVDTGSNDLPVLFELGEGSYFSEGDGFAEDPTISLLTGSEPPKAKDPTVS
# How it was run: as §1
# SPIC = target: T8, SPIC (Homo sapiens, UniProt Q8N5J4 1-248); conditions: protein: recombinant; tags: N-terminal GST; dsDNA, one strand shown
# T8 sequence: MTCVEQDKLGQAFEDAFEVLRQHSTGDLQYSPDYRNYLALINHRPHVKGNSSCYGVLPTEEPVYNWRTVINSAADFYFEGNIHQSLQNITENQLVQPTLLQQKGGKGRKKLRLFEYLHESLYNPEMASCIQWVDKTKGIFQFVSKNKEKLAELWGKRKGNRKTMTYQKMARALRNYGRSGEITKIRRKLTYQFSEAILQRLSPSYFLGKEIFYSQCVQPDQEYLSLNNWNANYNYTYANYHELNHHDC
# How it was run: as §1
# ELF4 = ELF4 (Homo sapiens, UniProt Q99607 1-663); conditions: protein: recombinant; tags: N-terminal GST; dsDNA, one strand shown
# ELF4, sequence (Q99607 whole entry): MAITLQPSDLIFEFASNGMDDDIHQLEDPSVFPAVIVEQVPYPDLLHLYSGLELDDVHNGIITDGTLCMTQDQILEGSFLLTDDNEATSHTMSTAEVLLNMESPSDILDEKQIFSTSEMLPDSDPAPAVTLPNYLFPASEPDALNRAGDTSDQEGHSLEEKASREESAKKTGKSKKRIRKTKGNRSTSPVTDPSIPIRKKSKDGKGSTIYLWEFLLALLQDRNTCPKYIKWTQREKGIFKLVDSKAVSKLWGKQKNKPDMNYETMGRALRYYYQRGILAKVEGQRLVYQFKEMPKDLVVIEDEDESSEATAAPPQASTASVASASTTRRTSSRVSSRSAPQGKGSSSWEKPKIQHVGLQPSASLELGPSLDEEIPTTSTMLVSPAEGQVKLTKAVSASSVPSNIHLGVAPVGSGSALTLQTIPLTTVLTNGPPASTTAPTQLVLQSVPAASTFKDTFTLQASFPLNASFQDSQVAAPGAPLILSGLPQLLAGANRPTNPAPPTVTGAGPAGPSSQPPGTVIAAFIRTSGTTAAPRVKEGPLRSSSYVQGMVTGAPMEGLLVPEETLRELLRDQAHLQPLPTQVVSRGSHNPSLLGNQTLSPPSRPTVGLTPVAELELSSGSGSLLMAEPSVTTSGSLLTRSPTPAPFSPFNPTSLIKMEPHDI
# How it was run: as §1
# ELK4 = target: T9, ELK4 (Homo sapiens, UniProt P28324-2 1-405); conditions: protein: recombinant; tags: N-terminal GST; dsDNA, one strand shown
# T9 sequence: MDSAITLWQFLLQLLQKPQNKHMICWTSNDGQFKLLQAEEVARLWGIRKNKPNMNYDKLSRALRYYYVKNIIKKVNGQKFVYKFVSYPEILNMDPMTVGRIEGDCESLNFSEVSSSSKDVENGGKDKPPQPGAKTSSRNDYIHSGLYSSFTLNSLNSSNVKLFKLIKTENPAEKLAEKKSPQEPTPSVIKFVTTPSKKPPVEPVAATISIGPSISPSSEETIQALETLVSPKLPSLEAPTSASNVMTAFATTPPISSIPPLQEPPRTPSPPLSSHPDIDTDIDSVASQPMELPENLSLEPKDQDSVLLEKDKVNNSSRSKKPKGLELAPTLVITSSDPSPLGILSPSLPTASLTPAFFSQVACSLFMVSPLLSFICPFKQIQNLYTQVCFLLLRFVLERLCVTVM
# How it was run: as §1
# ETV2 = target: T10, ETV2 (Homo sapiens, UniProt O00321 1-342); conditions: protein: recombinant; tags: N-terminal GST; dsDNA, one strand shown
# T10 sequence: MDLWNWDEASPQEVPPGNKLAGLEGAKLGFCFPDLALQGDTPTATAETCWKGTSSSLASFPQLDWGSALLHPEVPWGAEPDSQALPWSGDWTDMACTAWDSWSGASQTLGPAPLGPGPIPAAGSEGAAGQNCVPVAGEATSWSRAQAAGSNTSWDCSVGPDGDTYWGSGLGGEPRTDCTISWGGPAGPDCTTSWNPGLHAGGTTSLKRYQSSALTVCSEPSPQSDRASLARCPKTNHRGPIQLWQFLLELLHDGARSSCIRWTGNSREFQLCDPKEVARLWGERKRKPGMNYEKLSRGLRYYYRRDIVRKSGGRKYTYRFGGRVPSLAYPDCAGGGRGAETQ
# How it was run: as §1
# ELF3 = target: T11, ELF3 (Homo sapiens, UniProt P78545 1-371); conditions: protein: recombinant; tags: N-terminal GST; dsDNA, one strand shown
# T11 sequence: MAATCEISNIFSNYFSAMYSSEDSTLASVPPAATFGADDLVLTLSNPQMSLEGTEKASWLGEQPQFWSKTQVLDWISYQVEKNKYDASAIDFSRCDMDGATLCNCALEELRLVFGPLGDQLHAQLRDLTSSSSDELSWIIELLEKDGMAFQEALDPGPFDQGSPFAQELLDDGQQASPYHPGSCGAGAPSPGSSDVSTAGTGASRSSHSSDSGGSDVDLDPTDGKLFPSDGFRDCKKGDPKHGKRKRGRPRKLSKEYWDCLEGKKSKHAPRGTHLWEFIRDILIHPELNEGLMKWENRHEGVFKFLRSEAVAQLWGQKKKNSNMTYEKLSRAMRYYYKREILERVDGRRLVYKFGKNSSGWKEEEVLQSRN
# How it was run: as §1
# CRX = CRX (Homo sapiens, UniProt O43186 1-299); conditions: protein: recombinant; tags: N-terminal GST; dsDNA, one strand shown
# CRX, sequence (O43186 whole entry): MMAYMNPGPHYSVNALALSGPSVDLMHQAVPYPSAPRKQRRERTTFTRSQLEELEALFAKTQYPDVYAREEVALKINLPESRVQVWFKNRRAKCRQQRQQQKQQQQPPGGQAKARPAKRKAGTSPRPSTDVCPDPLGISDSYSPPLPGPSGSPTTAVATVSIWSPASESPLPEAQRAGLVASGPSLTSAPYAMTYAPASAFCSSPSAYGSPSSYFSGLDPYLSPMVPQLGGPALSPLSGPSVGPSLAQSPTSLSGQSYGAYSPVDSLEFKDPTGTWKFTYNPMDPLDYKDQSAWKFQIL
# How it was run: as §1
# ETV1 = ETV1 (Homo sapiens, UniProt P50549 1-477); conditions: protein: recombinant; tags: N-terminal GST; dsDNA, one strand shown
# ETV1, sequence (P50549 whole entry): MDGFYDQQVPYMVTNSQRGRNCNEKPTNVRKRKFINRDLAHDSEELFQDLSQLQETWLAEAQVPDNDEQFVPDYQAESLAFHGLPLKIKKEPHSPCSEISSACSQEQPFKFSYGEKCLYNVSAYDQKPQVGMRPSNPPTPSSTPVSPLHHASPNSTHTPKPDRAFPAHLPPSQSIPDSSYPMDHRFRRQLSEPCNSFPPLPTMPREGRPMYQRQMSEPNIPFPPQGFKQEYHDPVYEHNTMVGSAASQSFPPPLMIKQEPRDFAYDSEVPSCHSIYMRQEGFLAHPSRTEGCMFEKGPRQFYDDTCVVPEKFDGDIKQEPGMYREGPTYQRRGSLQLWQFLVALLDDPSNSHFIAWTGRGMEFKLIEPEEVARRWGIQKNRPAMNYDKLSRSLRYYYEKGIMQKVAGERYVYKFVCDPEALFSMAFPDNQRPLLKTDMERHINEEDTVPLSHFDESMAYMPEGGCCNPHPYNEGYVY
# How it was run: as §1
sequence,measurement,setting,value
AATTGT,binding signal,FLI1,"1.3 fold enrichment (6-mer frequency, TF over GST control)"
same,binding signal,ELK1,"1.2 fold enrichment (6-mer frequency, TF over GST control)"
same,binding signal,GABPA,"1.21 fold enrichment (6-mer frequency, TF over GST control)"
same,binding signal,ERG,"1.28 fold enrichment (6-mer frequency, TF over GST control)"
same,binding signal,ELF1,"1.27 fold enrichment (6-mer frequency, TF over GST control)"
same,binding signal,EHF,"1.23 fold enrichment (6-mer frequency, TF over GST control)"
same,binding signal,SPI1,"1.33 fold enrichment (6-mer frequency, TF over GST control)"
same,binding signal,SPIB,"1.34 fold enrichment (6-mer frequency, TF over GST control)"
same,binding signal,ELK3,"1.29 fold enrichment (6-mer frequency, TF over GST control)"
same,binding signal,FEV,"1.25 fold enrichment (6-mer frequency, TF over GST control)"
same,binding signal,ETV5,"1.2 fold enrichment (6-mer frequency, TF over GST control)"
same,binding signal,HSF1,"1.18 fold enrichment (6-mer frequency, TF over GST control)"
same,binding signal,SPIC,"1.26 fold enrichment (6-mer frequency, TF over GST control)"
same,binding signal,ELF4,"1.29 fold enrichment (6-mer frequency, TF over GST control)"
same,binding signal,ELK4,"1.14 fold enrichment (6-mer frequency, TF over GST control)"
same,binding signal,ETV2,"1.33 fold enrichment (6-mer frequency, TF over GST control)"
same,binding signal,ELF3,"1.31 fold enrichment (6-mer frequency, TF over GST control)"
same,binding signal,CRX,"1.17 fold enrichment (6-mer frequency, TF over GST control)"
same,binding signal,ETV1,"1.22 fold enrichment (6-mer frequency, TF over GST control)"
